GDH-TPI counter-1: GDH-TPI coupled enzyme inhibition counter-screen. inhibition, % at 4.8 µM. GDH-TPI coupled enzyme counterscreen, NADH absorbance. actives 1.2% (n = 360,000); in the data active = inhibition above about 30%
Yp Topo-I inh: inhibitors of Yersinia pestis topoisomerase I; Y. pestis Topo-I cleavage product accumulation, plate reader; activity, % at 10 µM; actives 0.064% (n = 360,000); AID 504884; in the data active = activity above about 50%, passing the limit was not always enough; inconclusive = no clear call, values can overlap the other calls
Mtb hypoxia rep: Mtb hypoxia fluorescent reporter inhibition. M. tuberculosis hypoxia-regulated fluorescent reporter, fluorescence. fluorescence inhibition, % (test concentration not listed). actives 0.1% (n = 300,000). AID 1159583; in the data active = fluorescence inhibition mostly above about 23%, no sharp cut-off; inactive = mostly below about 17%
PrP UTR inh: inhibition of PrP 5' UTR reporter expression; inhibition, % (test concentration not listed); actives 0.35% (n = 340,000); cell-based PrP 5' UTR mRNA reporter, plate reader; in the data active = inhibition above about 52%
PrPC surface inh: inhibitors of human cell surface prion protein PrPC | TR-FRET read-out | inhibition, % at 13.8 µM | actives 0.43% (n = 370,000) | AID 720596; in the data active = inhibition above about 24%
Mtb FBA inh: Mtb fructose-bisphosphate aldolase inhibition; inhibition, % at 1 µM; purified M. tuberculosis FBA, fluorescence read-out; P9WQA3; actives 2.3% (n = 360,000)
Target sequence (P9WQA3 whole entry, looked up): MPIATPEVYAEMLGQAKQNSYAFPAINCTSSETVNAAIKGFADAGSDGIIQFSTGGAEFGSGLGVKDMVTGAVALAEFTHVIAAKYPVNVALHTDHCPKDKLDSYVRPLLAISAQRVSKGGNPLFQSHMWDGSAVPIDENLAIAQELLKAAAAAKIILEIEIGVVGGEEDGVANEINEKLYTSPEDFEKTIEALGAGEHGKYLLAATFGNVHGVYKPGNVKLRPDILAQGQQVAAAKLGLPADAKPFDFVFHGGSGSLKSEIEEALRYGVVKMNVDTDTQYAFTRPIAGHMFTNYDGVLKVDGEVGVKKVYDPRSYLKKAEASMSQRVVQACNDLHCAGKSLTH
Mtb FBA inh conf: Mtb FBA inhibition, confirmed. shares compounds with Mtb FBA inh. purified M. tuberculosis FBA, fluorescence read-out. inhibition, % at 1 µM. AID 651616. actives 78% (n = 5,600)
GDH-TPI counter-2: counter-screen for M. tuberculosis FBA inhibitors: GDH-TPI coupled enzyme inhibition | shares compounds with Mtb FBA inh | GDH-TPI coupled enzyme counterscreen, fluorescence | inhibition, % at 1 µM | AID 652141 | actives 81% (n = 5,600); in the data active = inhibition above about 10%
A number is an active result. This is a sample that favours compounds with a hit; in the whole collection about 3.8% have one here. Rule as the data show it, unless noted: active = inhibition above about 27%; inactive = the rest.

`Nc1nonc1C(=NO)N1CCCC1` gave Mtb hypoxia rep inactive.
For C/C(C=NN1CCN(c2ccccn2)CC1)=C\c1ccccc1 the results were Mtb hypoxia rep inactive.
Screening Clc1cccc(Cl)c1CON=Cc1c(-c2ccccc2)nc2n1CCS2 returned Mtb hypoxia rep inactive.
For N#Cc1cc(-c2ccccc2)oc1/N=C/c1ccccc1O the results were GDH-TPI counter-1 inactive, Yp Topo-I inh inactive, PrP UTR inh inactive, PrPC surface inh inactive, Mtb FBA inh 59, Mtb FBA inh conf 45 and GDH-TPI counter-2 29.
For CN(C)C=C(C(=O)c1ccccc1)n1cncn1 the results were Mtb hypoxia rep inactive.
Screening O=C1NC(C2CC3C=CC2C3)Nc2ccccc21 (stereo unspecified) returned GDH-TPI counter-1 inactive, Yp Topo-I inh inactive, PrPC surface inh inactive, Mtb FBA inh 63, Mtb FBA inh conf active and GDH-TPI counter-2 172.
For COc1ccc(-c2ccc(S(=O)(=O)N3CCOCC3)cc2)cc1 the results were GDH-TPI counter-1 inactive, Yp Topo-I inh inactive, Mtb hypoxia rep inactive, PrP UTR inh inactive, Mtb FBA inh 44, Mtb FBA inh conf 75 and GDH-TPI counter-2 48.
CC1CCCCC1NC(=O)NC(=O)COC(=O)c1cncc(Br)c1 (stereo unspecified) was read as GDH-TPI counter-1 inactive, Yp Topo-I inh inactive, Mtb hypoxia rep inactive, PrP UTR inh inactive, PrPC surface inh inactive and Mtb FBA inh inactive.
`Cc1ccc(C=Nn2c(-c3ccccc3)n[nH]c2=S)s1` gave Mtb hypoxia rep inactive.
Screening Cc1c(OC(C)C(=O)NCC(O)c2ccccc2)ccc2c3c(c(=O)oc12)CCC3 (stereo unspecified) returned GDH-TPI counter-1 inactive, Yp Topo-I inh inactive, Mtb hypoxia rep inactive, PrP UTR inh inactive, PrPC surface inh inactive, Mtb FBA inh 29, Mtb FBA inh conf active and GDH-TPI counter-2 active.
Screening C(=N\n1cnnc1)/c1nc2ccccc2[nH]1 returned GDH-TPI counter-1 inactive, Yp Topo-I inh inactive, PrP UTR inh inactive, PrPC surface inh inactive, Mtb FBA inh 74.1, Mtb FBA inh conf 60.2 and GDH-TPI counter-2 49.2.
`CC(=NNc1nc(C)cc(-c2ccccc2)n1)c1cccc(N)c1` gave Mtb hypoxia rep inactive.
For CC(C)c1cc(Cn2c3ccccc3c(=O)n2C(C)C)on1 the results were PrPC surface inh inactive, Mtb FBA inh 102.9, Mtb FBA inh conf active and GDH-TPI counter-2 active.
Screening COc1ccc(/C=C2\Oc3cc(OCC(=O)N4CCC[C@H]4C(=O)O)ccc3C2=O)cc1OC returned GDH-TPI counter-1 inactive, Yp Topo-I inh inactive, PrP UTR inh inactive and Mtb FBA inh inactive.
For O=c1[nH]c2cc(O)ccc2c2ccccc12 the results were GDH-TPI counter-1 inactive, Yp Topo-I inh inactive, PrPC surface inh inactive and Mtb FBA inh inactive.
`N#CC1=C(N)Oc2c(ccc3cccnc23)C1c1cccnc1` (stereo unspecified) gave GDH-TPI counter-1 inactive, Yp Topo-I inh inactive, Mtb hypoxia rep inactive, PrP UTR inh inactive, PrPC surface inh inactive, Mtb FBA inh 41, Mtb FBA inh conf inactive and GDH-TPI counter-2 inactive.
For O=C1C2C3C=CC(CC3)C2C(=O)N1N=Cc1ccco1 (stereo unspecified) the results were Mtb hypoxia rep inactive.
Screening O=c1[nH]c(NN=Cc2ccccc2Br)nnc1-c1ccccc1 returned Mtb hypoxia rep inactive.
For CC(=O)OCC1=C(C(=O)O)N2C(=O)[C@@H](NC(=O)Cc3ccccc3)[C@H]2SC1 the results were GDH-TPI counter-1 inactive, Yp Topo-I inh inactive, PrP UTR inh inactive, PrPC surface inh inactive and Mtb FBA inh inactive.
`CCc1c(C)[nH]c2nc3ccccc3n2c1=O` gave GDH-TPI counter-1 inactive, Yp Topo-I inh inactive, Mtb hypoxia rep inactive, PrP UTR inh inactive, PrPC surface inh inactive and Mtb FBA inh inactive.
For CCCCN(C)CCNC(=O)c1c[nH]c2ccc(S(=O)(=O)N(CC)CC)cc2c1=O the results were GDH-TPI counter-1 inactive, Yp Topo-I inh inactive, Mtb hypoxia rep inactive, PrP UTR inh inactive, PrPC surface inh inactive, Mtb FBA inh 29, Mtb FBA inh conf 51 and GDH-TPI counter-2 52.
For O=C(Nc1ccc(N2CCCCCC2)cc1)c1ccccc1Cl the results were GDH-TPI counter-1 inactive, Yp Topo-I inh inactive, Mtb hypoxia rep inactive, PrP UTR inh inactive, PrPC surface inh inactive and Mtb FBA inh inactive.
Screening CC(=O)COc1cc(C)cc2oc(=O)cc(-c3ccccc3)c12 returned GDH-TPI counter-1 inactive, Yp Topo-I inh inactive, Mtb hypoxia rep inactive, PrP UTR inh inactive, PrPC surface inh inactive and Mtb FBA inh inactive.
COc1ccc2c(C)c(CC(=O)N3C[C@H]4C[C@@H](C3)c3cccc(=O)n3C4)c(=O)oc2c1 was read as GDH-TPI counter-1 inactive, Yp Topo-I inh inactive, PrP UTR inh inactive, PrPC surface inh inactive, Mtb FBA inh 111, Mtb FBA inh conf 146 and GDH-TPI counter-2 104.
`O=S1(=O)N=C(N(CCO)N=Cc2ccc(Br)cc2)c2ccccc21` gave Mtb hypoxia rep inactive.
Screening Nc1ccc2c(S(=O)(=O)O)cccc2c1S(=O)(=O)O returned GDH-TPI counter-1 inactive, Yp Topo-I inh inactive, Mtb hypoxia rep inactive, PrP UTR inh inactive, PrPC surface inh inactive, Mtb FBA inh 53, Mtb FBA inh conf 76 and GDH-TPI counter-2 81.
COc1ccc(-c2cc(=O)c3cc(OC)c(OC)cc3[nH]2)cc1 was read as GDH-TPI counter-1 inactive, Yp Topo-I inh inactive, Mtb hypoxia rep inactive, PrP UTR inh inactive, PrPC surface inh inactive, Mtb FBA inh 58, Mtb FBA inh conf 66 and GDH-TPI counter-2 59.
For N#Cc1nn(-c2ccccc2)nc1N1CCCCC1 the results were GDH-TPI counter-1 inactive, Yp Topo-I inh inactive, PrP UTR inh inactive, PrPC surface inh inactive, Mtb FBA inh 38, Mtb FBA inh conf 129 and GDH-TPI counter-2 106.
For Cc1cc(C(=O)COC(=O)c2ccccc2NCCO)c(C)n1CC1CCCO1 (stereo unspecified) the results were GDH-TPI counter-1 inactive, Yp Topo-I inh inactive, Mtb hypoxia rep inactive, PrP UTR inh inactive, PrPC surface inh inactive, Mtb FBA inh 29, Mtb FBA inh conf active and GDH-TPI counter-2 active.
For CN(C)C1=NCC(Cc2ccccc2)N1CC1CCCCCC1 (stereo unspecified) the results were Mtb hypoxia rep inactive.
`CCOC(=O)c1c(NC(=O)C2C3C=CC(C3)C2C(=O)O)sc2c1CC(C)CC2` (stereo unspecified) gave GDH-TPI counter-1 inactive, Yp Topo-I inh inactive, Mtb hypoxia rep inactive, PrP UTR inh inactive, PrPC surface inh inactive, Mtb FBA inh 35, Mtb FBA inh conf 58 and GDH-TPI counter-2 51.
